CYP2C9 activ: CYP2C9 (human) activation | 1.4% of 96,000 active | recombinant CYP2C9, luciferin-H conversion, luminescence; hits give high values; factor 1 = untreated enzyme, 0 = blocked | activation factor at 5 µM;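 active = activation factor of 2 or more for CYP2C9 at a 5 µM dose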;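 also: 0 = sulfaphenazole-blocked wells and 1 = vehicle-only wells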
Target sequence (P11712 whole entry, looked up): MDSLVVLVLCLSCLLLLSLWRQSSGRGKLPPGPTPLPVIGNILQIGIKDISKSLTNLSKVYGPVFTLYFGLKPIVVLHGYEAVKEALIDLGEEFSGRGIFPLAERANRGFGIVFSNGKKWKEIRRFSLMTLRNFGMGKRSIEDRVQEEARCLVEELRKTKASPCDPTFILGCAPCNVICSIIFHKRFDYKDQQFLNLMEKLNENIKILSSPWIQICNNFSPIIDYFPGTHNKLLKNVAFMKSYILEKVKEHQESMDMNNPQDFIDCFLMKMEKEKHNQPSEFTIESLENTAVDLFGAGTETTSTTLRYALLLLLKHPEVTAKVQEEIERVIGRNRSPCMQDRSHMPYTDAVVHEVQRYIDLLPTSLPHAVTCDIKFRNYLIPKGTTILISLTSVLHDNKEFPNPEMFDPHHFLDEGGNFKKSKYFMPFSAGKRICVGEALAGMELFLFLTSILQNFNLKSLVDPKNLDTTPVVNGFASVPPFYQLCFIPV
CYP2C9 inhib: blocks human cytochrome P450 2C9; P11712; CYP2C9 Supersomes, luciferin-H conversion, luminescence; inhibition, % at 5 µM; 20% of 96,000 active; AID 777;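 active = blocking of liver enzyme CYP2C9 beyond about 50% at 5 µM, limit read from the data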
CYP2C19 act: cytochrome P450 2C19 (human) activation | P33261 | recombinant CYP2C19, luciferin-H EGE luminescence; hits give high values; 0 = fully inhibited enzyme, 1 = untreated enzyme | activation factor at 5 µM | 96,000 tested, under 10 active;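 active = activation factor of at least 2 at 5 µM in the primary screen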;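 also: 0 = wells with 2.5 mM tranylcypromine and 1 = vehicle-only wells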
Cav3 T inh: inhibitors of human Cav3.2 T-type calcium channel; O95180; Cav3.2-expressing cells, Fluo-4 calcium fluorescence FDSS; hits give low values; B-score at 10 µM; 4% of 100,000 active; AID 449739;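 active = single-dose well whose peak fluorescence ratio is a statistical outlier from its plate by either plate-standardised score or position-corrected B-score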
CYP2C19 inhib: human CYP2C19 inhibition; inhibition, % at 5 µM; 21% of 96,000 active; CYP2C19 Supersomes, luciferin-H EGE luminescence, 30 min; P33261;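 active = CYP2C19 inhibition above a set limit at 5 µM in the primary screen, cut at about 50% in these data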;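 also: plate controls were negative control wells for no effect and 2.5 mM tranylcypromine positive control for full effect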
* marks the source's active call; other numbers are inactive results; x = not tested or not shown. Hits are enriched below; roughly 27% of the tested compounds scored in any of these assays.

SMILES	CYP2C9 activ	CYP2C9 inhib	CYP2C19 act	Cav3 T inh	CYP2C19 inhib
N#C/C(=C/c1ccc(N2CCOCC2)c([N+](=O)[O-])c1)C(N)=O	0.8	20.7	0.8	0.764	17.6
Cc1cc(N2CCN(c3ccccc3)CC2)n2nnnc2n1	0.8	15.9	1	x	2.0
CCCN(CCO)Cc1ccc2ccccc2c1	1	3.6	0.5	0.332	51.6*
Cc1cccc(NC(=O)Cc2cccs2)n1	1	-4.3	0.9	0.584	12.0
CCn1c(SCC(=O)N2c3ccccc3CC2C)nnc1-c1ccco1 (stereo not given)	x	x	x	0.82	x
Fc1ccccc1CSc1nncn1NC/C=C/c1ccccc1	0.8	17.6	0.5	-1.52	52.8*
Cc1nn(Cc2ccc(Cl)cc2)c(C)c1NC(=O)c1noc2c1CCc1ccccc1-2	1.1	-7.5	1	0.0761	-1.1
O=C(Nc1ccc(-c2cn3ccsc3n2)cc1)C1CC1	1.4	-42.8	1	1.15	-3.0
COCCN(C(=O)C1CC1)c1nnc(-c2cccc(C)c2)s1	0.2	80.1*	0.3	-2.2	72.2*
Cc1ccc(Cn2nnc3c(=O)[nH]c(C4CCN(S(=O)(=O)c5ccc(C)cc5)CC4)nc32)cc1	0	97.7*	0.2	-1.08	78.1*
Cc1ccc(-c2ccc(=O)n(CCC(=O)NCCN3CCCCC3C)n2)cc1 (stereo not given)	1	-3.1	1	0.68	-2.8
CC(C)C(C(=O)NCc1ccco1)N(C(=O)CNS(=O)(=O)c1ccccc1)C1CCCC1 (stereo not given)	1.2	-18.8	0.9	x	6.7
C=CCC1(O)CC(c2ccco2)NC(c2ccco2)C1CCC (stereo not given)	1.1	-7.8	1.1	-1.76	-15.0
COc1ccc(Cl)cc1C(=O)N1CCN=C1SC	0.8	21.7	0.6	2.07	35.7
O=C(COC(=O)c1ccc(=O)n(Cc2ccccc2)n1)Nc1ccc2c(c1)OCCO2	0.8	16.1	0.8	0.0248	16.6
CS(=O)(=O)N(CC(=O)Nc1ccccc1C(=O)N1CCOCC1)c1ccccc1	x	x	x	-0.112	x
CC(C)N1C(=O)C2C(C(=O)NC3CCCCC3)C3C=CC2(O3)C1C(=O)NC1CCCCC1 (stereo not given)	1	-1.5	1	-0.148	-1.0
O=C1c2ccccc2C(=O)N1CCOCCN1C(=O)c2ccccc2C1=O	1.1	-5.4	1	-0.0413	3.3
O=C1OCCC1Sc1nnnn1-c1ccccc1 (stereo not given)	1	-4.8	0.1	1.22	87.9*
NS(=O)(=O)c1ccc(CNC(=O)/C=C/c2c(Cl)cccc2Cl)cc1	1.5	-48.3	1.1	x	-9.1
O=C(CCN1C(=O)COc2ccccc21)NCCN1CCOCC1	1	4.8	1	0.761	1.4
O=C(NCNC(=O)c1ccccc1)c1ccccc1	1	-3.1	0.1	0.0648	93.7*
Cc1noc(NS(=O)(=O)c2ccc(NC(=O)CSc3nc4ccccc4s3)cc2)c1C	1.1	-14.3	1.2	0.00645	-20.2
O=C(N/N=C/c1cn(-c2ccccc2)nc1-c1ccc(F)cc1)c1ccc2c(c1)OCO2	0.4	64.4*	0.7	x	33.7
CCSc1ncc(C#N)c(=O)[nH]1	1.1	-12.1	1	0.682	1.5
SMILES	CYP2C9 activ	CYP2C9 inhib	CYP2C19 act	Cav3 T inh	CYP2C19 inhib
NC(=O)C1CCN(C(=O)c2cc(S(=O)(=O)N3CCOCC3)c(Cl)cc2Cl)CC1	1	-0.4	1	0.343	4.1
Cc1ccc(C)c(N2CCN(C(=O)CCS(=O)(=O)c3cccc4nonc34)CC2)c1	0.3	73.4*	0.4	-2.82	61.8*
COc1ccc(NC(=S)N2CCC(c3nc4ccccc4[nH]3)CC2)c(OC)c1	0.4	59.0*	0.8	-0.0937	22.0
COc1ccccc1NC(=O)COc1ccc(/C=N/NC(=O)CSCc2ccc(Cl)cc2)cc1	0.3	66.4*	0.4	x	62.7*
CCOC(=O)N1CCC(NC(=O)CC(NS(=O)(=O)c2ccc(Cl)cc2)c2ccco2)CC1 (stereo not given)	0.5	53.8*	0.4	x	59.7*
COc1c(Cl)cc(C(=O)Nc2ccccc2-c2ccccc2)cc1Cl	0.6	43.0	0.7	x	31.7
CCOc1ccccc1NC(=O)C1CCCN(S(=O)(=O)c2cccc3nsnc23)C1 (stereo not given)	0.5	53.2*	0.5	0.146	51.7*
CC(C)c1c(O)nc(SCCC(=O)O)[nH]c1=O	1	-3.9	1	0.198	0.3
COc1ccc(Nc2nc(-c3sc(N)nc3C)cs2)cc1	0.2	80.1*	0.2	-1.45	77.8*
COc1ccc2c(C(=O)CN3CC(C)OC(C)C3)c[nH]c2c1 (stereo not given)	0.8	21.1	0.5	1.2	53.0*
CCOC(=O)c1ccc(CC(=O)c2oc3cc(O)ccc3c2C)o1	0.3	65.5*	0.7	-0.793	28.0
COc1ccc(SC[C@H](Cc2ccccc2)N2CCN(C)CCC2=O)cc1	x	x	x	0.182	x
COC(=O)c1ccc(CSc2nc3ccc(Cl)cc3[nH]2)o1	0.2	79.9*	0.5	-3.55	54.4*
O=C(O)CSc1nnc(CNc2ccccc2Cl)n1-c1ccccc1	1.2	-16.5	1.1	0.803	-8.4
Cc1cc(C)c2c(n1)nn1c(N3CCN(Cc4ccccc4)CC3)cc(C)nc21	0.6	41.2	0.8	x	16.6
CC(=O)O[C@H]1C2OC(=O)C(C)=C2[C@@H]2OC(=O)[C@]3(CCC4OC41C)OC23 (stereo not given in full)	x	x	x	-0.00647	x
COc1ccccc1NC(=S)NC(=O)CC(C)C	0.7	34.6	0.8	-0.749	23.6
Brc1c(CSc2nnc(-c3ccco3)o2)nc2ccccn12	2.2*	-121.7	0.2	0.00781	77.8*
COc1ccc([C@@H]2[C@H]3C(=O)N(c4cccc(C(F)(F)F)c4)C(=O)[C@H]3ON2C)cc1	0.6	36.6	0.5	0.251	54.8*
CC1CCCN(Cc2nc3c(c(=O)n(C)c(=O)n3C)n2CCc2ccccc2)C1 (stereo not given)	0.9	9.0	0.9	-2.91	5.9
CCc1ccccc1NC(=O)CSc1nnc(-c2ccco2)n1N	1.1	-10.1	0.4	0.0565	55.8*
O=C(Nc1ccc(N2CCOCC2)cc1)c1cn2ccccc2n1	0.7	33.8	0.4	x	60.0*
O=C(O)c1ccc(Br)c(S(=O)(=O)N2CCCC2)c1	1	3.1	0.9	-0.188	8.0
Cc1cccc(NS(=O)(=O)c2ccc(Oc3ccccc3)cc2)n1	0.7	31.0	0.2	-1.33	83.0*
COc1ccc(C)cc1S(=O)(=O)N(C)CC(=O)NC1CC1	0.9	14.3	1	-4.95	2.8
SMILES	CYP2C9 activ	CYP2C9 inhib	CYP2C19 act	Cav3 T inh	CYP2C19 inhib
COC(=O)c1ccccc1NC(=S)NC(=O)c1ccccc1	0.8	25.0	0.4	-1.53	56.1*
N#C/C(=C(/O)COC(=O)c1ccc2c(c1)OCCO2)c1nc2ccccc2[nH]1	0.2	76.1*	0.4	0.657	59.6*
O=C1CS/C(=N\C(=O)N2c3ccccc3Sc3ccccc32)N1	0.3	67.6*	1.1	0.564	-7.5
CCOC(=O)C1CCN(C(=O)C2CC(=O)N(c3ccc(C)cc3)C2)CC1 (stereo not given)	0.9	11.8	0.9	0.148	8.6
CCOC(=O)N1CCN(C2CC(=O)N(c3ccc(Oc4ccccc4)cc3)C2=O)CC1 (stereo not given)	0.9	8.9	1.1	-1.92	-11.9
CC(C)(C)c1cc(NC(=O)COC(=O)C2CC2)n(-c2ccccc2)n1	0.8	22.6	0.4	0.209	55.9*
COc1cccc(CNC(=O)Cn2cccc2)c1	0.8	22.1	0.5	x	45.8
CCO[C@H]1OC(C(=O)NCc2ccccc2)=C[C@@H](c2ccccc2)[C@@H]1CCCO	x	x	x	1.2	x

Source: PubChem BioAssay
